According to the supplement of paper PMC11219838:
Values without a mark were called inactive.

test system: Meloidogyne hapla J2; test: proportion of mobile M. hapla J2 relative to DMSO control (fraction of DMSO control); higher = more viable, less nematicidal, active = 0.7 or less; details: 60 µM; 5 days; temperature: 20 °C
Description: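 DODA library (846 commercial 1,3,4- and 1,2,4-oxadiazole compounds plus commercial nematicide controls) screened at a single dose of 60 µM (0.6% DMSO) in 96-well plates, two biological replicates. Read-outs: C. elegans N2 L1 survival/reproduction score at day 6, 20 °C (0: 0-10 worms, 1: 11-20, 2: 21-50, 3: >50, 4: overgrown/starved). C. elegans daf-2 dauer, D. dipsaci and M. hapla J2 mobility at day 5, 20 °C, and P. penetrans mobility at day 5, 20 °C, each relative to DMSO controls. M. hapla egg hatching at day 12, 25 °C, relative to the mean of 8 DMSO wells on the same plate.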

Going from `O=C(CSc1nnc(-c2ccncc2)o1)Nc1cc(C(F)(F)F)ccc1Cl` to `O=C(CSc1nnc(-c2ccccc2)o1)Nc1cc(C(F)(F)F)ccc1Cl`, the “proportion of mobile M. hapla J2” value rises from 0.841 to 1.04.

First: CCCC(=O)Nc1ccccc1-c1nc(-c2cccnc2)no1
Second: CC(C)CCC(=O)Nc1ccccc1-c1nc(-c2ccccn2)no1
The “proportion of mobile M. hapla J2” value of the first is higher: 1.04 for the first, 1.03 for the second.

First: c1cc(-c2noc(C34CC5CC(CC(C5)C3)C4)n2)ccn1
Second: Cc1ccc(C)c(-c2nc(-c3ccncc3)no2)c1
The “proportion of mobile M. hapla J2” value of the first is lower: 0.941 for the first, 1.09 for the second.

First: O=C(CSc1nnc(-c2cccc(Br)c2)o1)N1CCCCC1
Second: O=C(CSc1nnc(-c2cccc(Cl)c2)o1)NC1CCCCC1
The “proportion of mobile M. hapla J2” value of the first is higher: 0.915 for the first, 0.874 for the second.

Going from `Cc1ccc(-c2noc(-c3ccc(-n4nncc4C)cc3)n2)cc1` to `Cc1cccc(-c2noc(-c3ccc(Cl)cc3)n2)c1`, the “proportion of mobile M. hapla J2” value rises from 0.978 to 1.05.

First: COc1ccc(-c2noc(C3CCCCC3)n2)cc1
Second: COc1ccc(-c2noc(-c3cccc(Cl)c3)n2)cc1
The “proportion of mobile M. hapla J2” value of the first is higher: 0.927 for the first, 0.819 for the second.

First: CC(Sc1nnc(-c2ccc(C(C)(C)C)cc2)o1)C(=O)Nc1nccs1 (stereo not given)
Second: Cc1ccc(NC(=O)CSc2nnc(-c3ccc(C(C)(C)C)cc3)o2)c(C)c1
The “proportion of mobile M. hapla J2” value of the first is higher: 0.845 for the first, 0.766 for the second.

Compared with `Clc1cc(Br)ccc1OCc1nc(-c2ccncc2)no1`, `Fc1ccc(OCc2nc(-c3ccc(Br)cc3)no2)cc1` is lower in “proportion of mobile M. hapla J2” value: 0.953 for the first, 0.95 for the second.

Going from `CCOC(=O)c1c(NC(=O)CSc2nnc(-c3ccc(Cl)cc3)o2)sc(C)c1C` to `CC(=O)Nc1c(C)ccc(CNC(=O)CSc2nnc(-c3ccc(C(C)(C)C)cc3)o2)c1C`, the “proportion of mobile M. hapla J2” value falls from 1.09 to 0.88.

First: COc1ccc(Cl)cc1-c1noc(-c2ccccc2)n1
Second: Brc1ccccc1-c1nc(-c2ccccc2)no1
The “proportion of mobile M. hapla J2” value of the first is lower: 1.02 for the first, 1.04 for the second.

Going from `COc1nc(C)ccc1-c1noc(-c2ccc(F)cc2)n1` to `COc1ccc(-c2noc(-c3ccc(C)cc3Cl)n2)cc1`, the “proportion of mobile M. hapla J2” value falls from 0.992 to 0.969.

First: COc1ccc(C(=O)CSc2nnc(-c3ccccc3)o2)cc1
Second: CCOc1ccc(-c2nc(-c3ccccc3)no2)cc1
The “proportion of mobile M. hapla J2” value of the first is higher: 0.987 for the first, 0.922 for the second.

First: Cc1cccc(NC(=O)CSc2nnc(-c3ccncc3)o2)c1C
Second: Cc1ccc(-c2nnc(SCc3ccccc3C)o2)cc1
The “proportion of mobile M. hapla J2” value of the first is lower: 1.02 for the first, 1.06 for the second.

First: COc1cccc(-c2noc(-c3ccc(C)cc3Cl)n2)c1
Second: CCc1ccc(OCc2nc(-c3cccc(OC)c3)no2)cc1
The “proportion of mobile M. hapla J2” value of the first is higher: 1 for the first, 0.74 for the second.

Going from `Cc1ccc(-c2nnc(SCc3ccc(Br)cc3)o2)cc1` to `Cc1ccc(-c2nnc(SCc3ccccc3C#N)o2)cc1`, the “proportion of mobile M. hapla J2” value rises from 0.923 to 0.937.

First: Clc1ccc(-c2noc(COc3ccc4c(c3)OCO4)n2)cc1
Second: CCc1ccc(OCc2nc(-c3cccnc3)no2)cc1
The “proportion of mobile M. hapla J2” value of the first is lower: 0.899 for the first, 1.04 for the second.

Compared with `CCCCCOC(=O)CSc1nnc(-c2ccc(Cl)cc2Cl)o1`, `CCOc1ccccc1-c1nnc(SCC(=O)Nc2nc(C)cs2)o1` is higher in “proportion of mobile M. hapla J2” value: 0.737 for the first, 0.993 for the second.

Going from `COc1ccc(CC(=O)Nc2ccc(-c3noc(COc4cccc(C)c4C)n3)cc2)cc1` to `FC(F)(F)c1cccc(-c2noc(-c3cccs3)n2)c1`, the “proportion of mobile M. hapla J2” value rises from 0.88 to 0.893.

For `COc1cccc(-c2nnc(SCC(=O)NC3CCCCC3)o2)c1`, the “proportion of mobile M. hapla J2” value was 0.869.

In the case of `Cc1ccc(-c2nnc(SCc3ccccc3F)o2)cc1`, the “proportion of mobile M. hapla J2” value is reported as 0.636 (active).
For `COc1ccc(-c2noc(COc3ccc(C4CCCCC4)cc3)n2)cc1`, the “proportion of mobile M. hapla J2” value was 0.62 (active).
With `CCn1c(SCc2ccc(OC)cc2)nnc1-c1ccco1` the “proportion of mobile M. hapla J2” value was 0.611 (active).
